From PubChem BioAssay (NCI)
“And” between values parts separate entries of the source, which are not always exact repeats. Identical values can stand only once. Compounds without any hit were thinned out: in the full panel of roughly 83,000, 20% have a hit.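 Note: values are percent growth. 100 is the growth of untreated cells, values between 100 and 0 indicate rising inhibition; between -100 and 0 indicates cell death.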 The source made the active and inactive calls. Rule for the calls: active = growth percent below 10; inactive = the rest.

These compounds were tested on SF-295 CNS (assay: NCI-60 one-dose screen, 48 h (100 = growth as untreated, 0 = no growth, -100 = all killed)). Conditions: 10 µM unless noted.

Compound | growth
S=c1nn[nH]n1C1CCCCC1 | 97% (inactive)
CCCC(=O)Oc1ccc(CC)cc1 | 98.5% (inactive)
CC(CN(C)C)CN1c2ccccc2Sc2ccccc21 (stereo unspecified) | 88% (inactive) and 35.8% (inactive) and 92% (inactive)
O=S(=O)(O)c1ccc2cc(O)ccc2c1 | 110% (inactive)
C(#CCN1CCOCC1)CCCN1CCOCC1 | 113% (inactive) and 106% (inactive)
COc1cc(Cl)ccc1C | 79.2% (inactive)
Clc1ccc(/C=C/c2ccc3ccccc3n2)cc1 | 17.9% (inactive) and 74% (inactive) and 84.7% (inactive)
CCC(C)(O)CCC(C)(O)CC (stereo unspecified) | 102% (inactive)
CC1(C)CC(=O)NC1=O | 108% (inactive)
Cc1ccc(NC(=S)N/C=C(\c2ccccc2)S(=O)Cc2ccccc2)c(C)c1 (stereo unspecified) | 98.9% (inactive)
COC(=O)c1ccccc1Cl | 92.1% (inactive)
N#Cc1c(N)nc2c(c(-c3ccc(Cl)cc3)nn2-c2ccccc2)c1C#N | 97.9% [100 µM] (inactive)
Cn1c(-c2ccccc2)cc(=O)cc1-c1ccccc1 | 93.7% (inactive)
CC(C)(C)C1CCC(=NO)CC1 (stereo unspecified) | 98.3% (inactive)
CC1=CC(=O)c2cccc(NC3=NCCO3)c21 | 95.1% (inactive)
CCOC(C)=N | 121% (inactive)
O=C(N=C1C(=O)C2(CCCCC2)C2(N=C(c3ccccc3)OC2=O)C12CCCCC2)c1ccccc1 (stereo unspecified) | 77.3% (inactive)
Cc1ccc2cccc([N+](=O)[O-])c2n1 | 108% (inactive) and 110% (inactive)
CCOc1ccc(/C=C\C(=O)O)cc1 | 103% (inactive)

Compound | growth
O=C(Nc1ccccc1)OCC(CN1CCCCC1)OC(=O)Nc1ccccc1 (stereo unspecified) | 96.5% (inactive) and 97.9% (inactive)
CSc1nc(N)c(N)c(N)n1 | 108% (inactive)
O=C(O)c1cc(=O)[nH]c(=O)[nH]1 | 101% (inactive) and 124% (inactive)
C/C=C/C(=O)OCCCCCCCCCCCC | 105% (inactive)
CCOC(=O)C1=CC(=O)CC(C)(C)O1 | 125% (inactive) and 114% (inactive)
CCN(CC)CCO/N=C1\CC(c2ccc(OC)c(OC)c2)Oc2ccccc21 (stereo unspecified) | 98.2% (inactive)
NC1=NC(c2ccccc2)N=C(Nc2ccccc2)N1 (stereo unspecified) | 87.5% (inactive) and 83.6% (inactive)
Cc1cnc(N)s1 | 98.3% (inactive)
CC1=CC(=O)C=CC1=Nc1ccc(N(C)C)cc1 | 84.7% (inactive) and 65.6% (inactive)
C#CCOC(=O)C(N)CS (stereo unspecified) | 96.5% (inactive)
O=C(O)c1ccc2c3ccc(C(=O)O)c4c(C(=O)O)ccc(c5ccc(C(=O)O)c1c25)c43 | 84.5% (inactive)
COc1ccc2nccc(Cl)c2c1 | 107% (inactive)
COC(=O)c1nc(N)nc(C(=O)OC)c1C(=O)c1cccc2ccccc12 | 98.7% (inactive)
C/C(CC(C)C)=N/NC(N)=S | 84.3% (inactive)
Cc1c(Cl)c(C)c(Cc2c(C)c(Cl)c(C)c(Cl)c2O)c(O)c1Cl | 0.164% (active)
CCCC(=O)Oc1ccc2ccccc2c1 | 96.7% (inactive)
CCOC(=N)c1ccc(C(=N)OCC)cc1 | 91.6% (inactive)
COc1ccc(/C=C/C(=O)O)cc1OC | 107% (inactive) and 105% (inactive)
CCCC(=O)OCC(COC(=O)CCC)OC(=O)CCC | 99.9% (inactive)

These compounds were tested on SF-539 CNS in the same assay as above. Conditions: 10 µM unless noted.

Compound | growth
S=c1nn[nH]n1C1CCCCC1 | 106% (inactive)
CCCC(=O)Oc1ccc(CC)cc1 | 101% (inactive)
CC(CN(C)C)CN1c2ccccc2Sc2ccccc21 (stereo unspecified) | 91.7% (inactive) and 81.9% (inactive)
O=S(=O)(O)c1ccc2cc(O)ccc2c1 | 102% (inactive)
C(#CCN1CCOCC1)CCCN1CCOCC1 | 104% (inactive) and 91.7% (inactive)
COc1cc(Cl)ccc1C | 104% (inactive)
Clc1ccc(/C=C/c2ccc3ccccc3n2)cc1 | 1.74% (active) and 102% (inactive)
CCC(C)(O)CCC(C)(O)CC (stereo unspecified) | 103% (inactive)
CC1(C)CC(=O)NC1=O | 93.5% (inactive)
Cc1ccc(NC(=S)N/C=C(\c2ccccc2)S(=O)Cc2ccccc2)c(C)c1 (stereo unspecified) | 103% (inactive)
COC(=O)c1ccccc1Cl | 93.5% (inactive)
N#Cc1c(N)nc2c(c(-c3ccc(Cl)cc3)nn2-c2ccccc2)c1C#N | 74.1% [100 µM] (inactive)
Cn1c(-c2ccccc2)cc(=O)cc1-c1ccccc1 | 111% (inactive)
CC(C)(C)C1CCC(=NO)CC1 (stereo unspecified) | 96.2% (inactive)
CC1=CC(=O)c2cccc(NC3=NCCO3)c21 | 95.7% (inactive)
CCOC(C)=N | 106% (inactive)
O=C(N=C1C(=O)C2(CCCCC2)C2(N=C(c3ccccc3)OC2=O)C12CCCCC2)c1ccccc1 (stereo unspecified) | 82.3% (inactive)
Cc1ccc2cccc([N+](=O)[O-])c2n1 | 105% (inactive) and 103% (inactive)
CCOc1ccc(/C=C\C(=O)O)cc1 | 110% (inactive)

Compound | growth
O=C(Nc1ccccc1)OCC(CN1CCCCC1)OC(=O)Nc1ccccc1 (stereo unspecified) | 87.5% (inactive) and 96.2% (inactive)
CSc1nc(N)c(N)c(N)n1 | 103% (inactive)
O=C(O)c1cc(=O)[nH]c(=O)[nH]1 | 104% (inactive) and 80.5% (inactive)
C/C=C/C(=O)OCCCCCCCCCCCC | 109% (inactive)
CCOC(=O)C1=CC(=O)CC(C)(C)O1 | 110% (inactive) and 109% (inactive)
CCN(CC)CCO/N=C1\CC(c2ccc(OC)c(OC)c2)Oc2ccccc21 (stereo unspecified) | 94.7% (inactive)
NC1=NC(c2ccccc2)N=C(Nc2ccccc2)N1 (stereo unspecified) | 84.8% (inactive) and 55.2% (inactive)
Cc1cnc(N)s1 | 103% (inactive)
CC1=CC(=O)C=CC1=Nc1ccc(N(C)C)cc1 | 94.1% (inactive) and 44.5% (inactive)
C#CCOC(=O)C(N)CS (stereo unspecified) | 86.6% (inactive)
O=C(O)c1ccc2c3ccc(C(=O)O)c4c(C(=O)O)ccc(c5ccc(C(=O)O)c1c25)c43 | 94.2% (inactive)
COc1ccc2nccc(Cl)c2c1 | 104% (inactive)
COC(=O)c1nc(N)nc(C(=O)OC)c1C(=O)c1cccc2ccccc12 | 95.4% (inactive)
C/C(CC(C)C)=N/NC(N)=S | 105% (inactive)
Cc1c(Cl)c(C)c(Cc2c(C)c(Cl)c(C)c(Cl)c2O)c(O)c1Cl | 15.7% (inactive)
CCCC(=O)Oc1ccc2ccccc2c1 | 98.3% (inactive)
CCOC(=N)c1ccc(C(=N)OCC)cc1 | 98.1% (inactive)
COc1ccc(/C=C/C(=O)O)cc1OC | 102% (inactive) and 105% (inactive)
CCCC(=O)OCC(COC(=O)CCC)OC(=O)CCC | 103% (inactive)
